Experimental data taken from PubChem BioAssay (NCI).
This is part of a sample that, as a whole, favours compounds with a hit. Of some 83,000 tested, about 20% had one in any assay.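 Growth was measured after 48 h exposure to one concentration of compound in 96-well plates. Values under 10 count as active.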 Unmarked numbers belong to inactive results. Active and inactive are the calls of the source.

How the values were obtained:
Assay in all cases: NCI-60 one-dose screen, 48 h (100 = growth as untreated, 0 = no growth, -100 = all killed)
Settings in all cases: 10 µM
NCI-H23 lung = test system: NCI-H23 lung
NCI-H226 lung = test system: NCI-H226 lung
NCI-H322M lung = test system: NCI-H322M lung
HOP-62 NSCLC = test system: HOP-62 NSCLC
NCI-H460 lung = test system: NCI-H460 lung
NCI-H522 lung = test system: NCI-H522 lung
A549/ATCC NSCLC = test system: A549/ATCC NSCLC
786-0 renal = test system: 786-0 renal
COLO 205 colon = test system: COLO 205 colon
DU-145 prostate = test system: DU-145 prostate
K-562 leukemia = test system: K-562 leukemia
MALME-3M melanoma = test system: MALME-3M melanoma
MDA-MB-231 breast = test system: MDA-MB-231 breast
RXF 393 renal = test system: RXF 393 renal
SF-268 CNS = test system: SF-268 CNS
SF-295 CNS = test system: SF-295 CNS
SF-539 CNS = test system: SF-539 CNS
UACC-257 melanoma = test system: UACC-257 melanoma
M14 melanoma = test system: M14 melanoma
HCT-15 colon = test system: HCT-15 colon

Structure (SMILES)	growth (NCI-H23 lung)	growth (NCI-H226 lung)	growth (NCI-H322M lung)	growth (HOP-62 NSCLC)	growth (NCI-H460 lung)	growth (NCI-H522 lung)	growth (A549/ATCC NSCLC)	growth (786-0 renal)	growth (COLO 205 colon)	growth (DU-145 prostate)	growth (K-562 leukemia)	growth (MALME-3M melanoma)	growth (MDA-MB-231 breast)	growth (RXF 393 renal)	growth (SF-268 CNS)	growth (SF-295 CNS)	growth (SF-539 CNS)	growth (UACC-257 melanoma)	growth (M14 melanoma)	growth (HCT-15 colon)
COc1ccc(C(=O)/C=C/c2cc(-c3cc(OC)c(OC)c(OC)c3)n[nH]2)cc1	87.3%	53.3%	-6.79% (active)	17.6%	2.79% (active)	-0.12% (active)	34.5%	10.4%	30.5%	26.3%	5.85% (active)	69%	38.5%	30.1%	31.2%	-23.8% (active)	-25.6% (active)	70.8%	54.6%	8.52% (active)
COc1ccc2c(c1)nc(N)c1c3cccnc3cn21	33.9%	69.4%	72.5%	42%	1.19% (active)	-2.48% (active)	11.8%	22.7%	-31.5% (active)	5.32% (active)	18.4%	66.3%	22.4%	34.8%	34.4%	-16.6% (active)	10.2%	67.1%	9.28% (active)	19.5%
CC(C)(C#N)Nc1ccccc1	108%	95.8%	124%	108%	109%	94.1%	96.9%	101%	109%	118%	102%	104%	100%	101%	113%	77.7%	96.2%	98.5%	107%	99%
O=C(Nc1ccc(OS(=O)(=O)c2ccccc2)cc1)C12CC3CC(CC(C3)C1)C2	51.5%	60.4%	68.7%	74.4%	35.5%	50.9%	41.6%	57.5%	-0.16% (active)	71.6%	13%	55.8%	19.9%	26.8%	78.6%	45.6%	19.7%	37.8%	47.2%	29.9%
C#Cc1ccc(-n2c(/C=C/c3ccc(C(F)(F)F)cc3)nc3ncccc3c2=O)cc1	78.4%	-42.7% (active)	33.7%	37.6%	72.1%	4.27% (active)	23.6%	53%	18.6%	46.2%	4.03% (active)	39.1%	56.9%	-10.4% (active)	31.4%	32.6%	45.2%	29%	10.7%	22.3%
CCCCCCCC(C)NCCO (stereo not given)	102%	97.4%	88.9%	99.3%	106%	84.9%	93.5%	94.7%	107%	106%	103%	107%	123%	105%	106%	90%	105%	90.8%	105%	116%
COc1cc(C(=O)N2CCN(c3ccccc3OC)CC2)c(N)cc1OCCCN1CCN(c2ccccc2OC)CC1	69.8%	84.6%	100%	93.2%	108%	79.4%	92.7%	96%	85.9%	103%	8.81% (active)	83.4%	80.3%	92.5%	110%	96.9%	89.9%	104%	85.2%	98.7%
CNc1ncc(-c2ccc(C(F)(F)F)cc2)c(NC2CCCCCC2)n1	62.6%	70.3%	76.6%	92.6%	87.8%	57.6%	69.1%	79.4%	68.5%	91%	76.2%	61.3%	92.8%	80.6%	99.7%	79.4%	93.5%	73.2%	93.9%	81.5%
OCC1OC(n2cnc3c(N/N=C\c4ccccn4)ncnc32)C(O)C1O (stereo not given)	27.1%	11.3%	7.28% (active)	10%	1.62% (active)	38.7%	24.6%	16.2%	22.7%	17.7%	17.6%	-14.6% (active)	42.5%	33.4%	21.5%	-1.12% (active)	9.72% (active)	38%	8.81% (active)	25.8%
Cc1ccc(N=Nc2c(N)nc(N)[nH]c2=O)cc1C	101%	93.5%	83.1%	92.9%	107%	92.1%	104%	91.2%	112%	117%	90.9%	89.9%	117%	110%	111%	112%	102%	107%	97.2%	103%
O=C(Nc1cccc(-n2cc(-c3ccncc3)c(-c3ccc(O)c(Cl)c3)n2)c1)c1cccc(C(F)(F)F)c1	41.9%	68%	47%	47.2%	17.2%	28.2%	16.1%	21.4%	98.8%	51.1%	19.3%	24.6%	-58.9% (active)	-12.4% (active)	51.7%	7.62% (active)	27.4%	33.3%	28.4%	23.8%
Cc1[nH]nc2c1C(c1cnn(C)c1)C(C#N)=C(N)O2 (stereo not given)	101%	105%	96.9%	97.9%	104%	80.4%	96.1%	102%	114%	110%	93.6%	95.8%	117%	106%	105%	105%	99.3%	98.3%	100%	99.6%
CN(C)c1ccc(/C=C/C=N/NC(=O)c2cc(O)c(O)c(O)c2)cc1	99.6%	101%	93.7%	103%	107%	-31.8% (active)	98%	103%	94.1%	109%	27.1%	88.9%	85.4%	99.4%	94.6%	103%	89.8%	92.8%	96.9%	94.2%
O=C(Nc1cccc(-n2cc(-c3ccncc3)c(-c3ccc(O)c(Cl)c3)n2)c1)Nc1cccc(C(F)(F)F)c1	-5.75% (active)	57.5%	-10.3% (active)	-3.45% (active)	-4.53% (active)	-6.25% (active)	-6.05% (active)	14.9%	22.7%	12.8%	2.72% (active)	-24.1% (active)	-22.1% (active)	-11.7% (active)	9.04% (active)	-12.6% (active)	-8.84% (active)	-19% (active)	-8.16% (active)	14.9%
O=C1c2ccc3c4c(ccc(c24)C(=O)N1CCNCc1ccccc1)C(=O)N(CCNCc1ccccc1)C3=O	-49.4% (active)	115%	-43% (active)	95.6%	-26.7% (active)	-51.2% (active)	12.8%	52.4%	24.1%	20.7%	1.04% (active)	-68.4% (active)	39.9%	90.5%	7.12% (active)	-28.2% (active)	-54.2% (active)	95.8%	-62.3% (active)	-25.9% (active)
C#Cc1ccc(-n2c(/C=C/c3ccc(O)cc3)nc3ncccc3c2=O)cc1	82.8%	58.7%	86.4%	59.4%	92%	0.111% (active)	53.5%	62.6%	110%	81.8%	25%	39.1%	85.2%	-7.96% (active)	53.8%	31.8%	31.7%	36.5%	43.1%	53.6%
